According to PubChem BioAssay (NCI):
This is part of a sample that, as a whole, favours compounds with a hit. Of some 83,000 tested, about 20% had one in any assay.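 Testing used 96-well plates and a 48-hour single-concentration exposure. Example: -40 means 40% of the starting cells died.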 Unmarked numbers belong to inactive results. The source made the active and inactive calls. The calls were made as follows: active = growth percent below 10; inactive = the rest.

Legend:
Assay in all cases: NCI-60 one-dose screen, 48 h (100 = growth as untreated, 0 = no growth, -100 = all killed)
Settings in all cases: 10 µM unless noted
HCT-15 colon = tested on: HCT-15 colon
HT29 colon = tested on: HT29 colon
SNB-75 CNS = tested on: SNB-75 CNS
SNB-19 CNS = tested on: SNB-19 CNS
U251 CNS = tested on: U251 CNS
PC-3 prostate = tested on: PC-3 prostate
SK-MEL-5 melanoma = tested on: SK-MEL-5 melanoma
UACC-62 melanoma = tested on: UACC-62 melanoma
LOX IMVI melanoma = tested on: LOX IMVI melanoma
SK-MEL-28 melanoma = tested on: SK-MEL-28 melanoma

Row | Structure (SMILES) | growth (HCT-15 colon) | growth (HT29 colon) | growth (SNB-75 CNS) | growth (SNB-19 CNS) | growth (U251 CNS) | growth (PC-3 prostate) | growth (SK-MEL-5 melanoma) | growth (UACC-62 melanoma) | growth (LOX IMVI melanoma) | growth (SK-MEL-28 melanoma)
1 | O=C(Nc1ccc(N=Cc2ccccc2O)cc1)NC1C=c2ccccc2=CC1 (stereo not given) | 100% | 104% | 86.3% | 100% | 93.2% | 104% | 98.7% | 92.7% | 105% | 99.8%
2 | CN(C)C(CNc1oc(-c2cccc3ccccc23)nc1C#N)c1ccco1 (stereo not given) | 79.8% | 72.1% | 71.5% | 101% | 80.4% | 89.5% | 91.7% | 91.3% | 95.8% | 96.3%
3 | COc1ccc2nc(-c3ccc(Cl)cc3)cc(-c3nnc(SC/C(=N/O)c4ccccc4)o3)c2c1 | 48.3% | 27% | 84.8% | 68.4% | 17.3% | 30% | 25.9% | 49.1% | 44.2% | 44.2%
4 | O=C(O)c1cc(N=Nc2ccc(-c3ccc(N=Nc4c(S(=O)(=O)O)cc5ccc(Nc6ccccc6)cc5c4O)cc3)cc2)ccc1O | 100% | 99.9% | 85.2% | 102% | 103% | 96.4% | 106% | 93.7% | 95.6% | 107%
5 | O=c1[nH]c2ccccc2cc1-c1nc2ccc(Cl)cc2[nH]1 | 23.5% | 53.1% | 45.1% | 75.5% | 49.5% | 26% | 42.5% | 43% | 42.4% | 72.4%
6 | N#Cc1c(-c2ccc(F)cc2)nc(N/N=C/c2cccc(O)c2)nc1N1CCOCC1 | 69.5% | 79.8% | 73.9% | 96.1% | 73.5% | 72.7% | 90% | 87.7% | 85.2% | 99%
7 | CC(=O)c1c(OCC#N)ccc2c(C)cc(=O)oc12 | 102% | 117% | 103% | 97.2% | 94.9% | 87.2% | 104% | 96.5% | 100% | 93%
8 | COc1ccccc1-c1ccc2nc(NC(=O)Nc3cc(C(F)(F)F)cc(C(F)(F)F)c3)sc2c1 | 9.74% (active) | 4.76% (active) | 8.11% (active) | 25.1% | 12.5% | 13.5% | -86.1% (active) | 10.8% | 5.02% (active) | 31.1%
9 | O=C(Nc1ccc2ncnc(Nc3ccc(F)c(Cl)c3)c2c1)c1ccccc1 | 52.1% | 79% | 28.5% | 76.8% | 42.8% | 72.7% | 86.5% | 92.2% | 63.9% | 97.5%
10 | C=C(C)[C@@H]1CC[C@]2(C(=O)OCCCC[P+](c3ccccc3)(c3ccccc3)c3ccccc3)CC[C@]3(C)[C@H](CC[C@@H]4[C@@]5(C)CC[C@H](OC(=O)C(Cl)Cl)C(C)(C)[C@@H]5CC[C@]43C)[C@@H]12 | -8.59% (active) | 3% (active) | -46.6% (active) | 11% | -37.1% (active) | -26.2% (active) | -99.4% (active) | -43.2% (active) | -93.7% (active) | -63.4% (active)
11 | C=CCn1c(SCC(=O)Nc2ccc(C(=O)/C=C/c3cc(OC)c(OC)c(OC)c3)cc2)nnc1-c1ccc(Cl)cc1 | -1.47% (active) | -43.1% (active) | 20.1% | 35.2% | -3.31% (active) | 28.3% | 9.64% (active) | 22.1% | -22.4% (active) | 59%
12 | CCN(CC)CC#CCOC(=O)[C@]1(C)CCC[C@]2(C)[C@H]3C[C@H]4C(C(C)C)=C[C@]3(CC[C@H]21)[C@@H]1C(=O)CCC(=O)[C@@H]14 | 42.7% | 5.05% (active) | 55.4% | 70.4% | 38.3% | 25% | 58.8% | 70.5% | 38.7% | 66.2%
13 | COc1ccc2nc3nc4ccc[nH]c4cc3c2c1 | 82.9% | 97.7% | 82.5% | 105% | 94.8% | 93.2% | 88.6% | 105% | 95.1% | 110%
14 | COc1ccc2nc(-c3ccc(Cl)cc3)cc(-c3nnc(SCC(=O)Nc4ccc(/C(C)=N\O)cc4)o3)c2c1 | 23.6% | 24.5% | 39.9% | -18.2% (active) | -15.2% (active) | 13.7% | 71.5% | 45.2% | 25.3% | 72.6%
15 | COc1cc(-c2cn(-c3ccc(Cl)c(Cl)c3)c(=O)[nH]2)cc(OC)c1OC | 103% | 102% | 104% | 81.6% | 95.6% | 104% | 101% | 95.3% | 97.7% | 110%
16 | O=[N+]([O-])c1ccc(N=Nc2c(O)c(N=Nc3cc([N+](=O)[O-])cc([N+](=O)[O-])c3O)cc(N=Nc3cc(S(=O)(=O)O)cc4cc(S(=O)(=O)O)cc(O)c34)c2O)cc1 | 101% | 99.1% | 91.1% | 105% | 105% | 86.7% | 108% |  | 90.1% | 99%
17 | O=C(Nc1nc(-c2ccccc2Cl)cs1)c1cc(-c2ccc(Br)cc2)nc2ccccc12 | 61.6% | 37.4% | 96.8% | 71% | 46.1% | 43.1% | 27.9% |  | 50% | 80.3%
18 | COc1cc(F)c(-c2nc3c(C)cccc3n2Cc2c(F)cccc2F)c(F)c1 | 81.9% | 70.1% | 71.5% | 91.6% | 83.6% | 64.2% | 85.6% |  | 87.8% | 98.7%
19 | COCCOCCOCc1n(Cc2ccc3ccccc3c2)c2ccccc2[n+]1Cc1ccc2ccccc2c1 | 88.4% | -5.47% (active) | -4.1% (active) | 23% | 12.4% | 5.49% (active) | -91.9% (active) | -29.6% (active) | -26.6% (active) | 16.8%
20 | O=Cc1[nH]c(Sc2ccccc2)c2ccccc12 | 70.3% | 55.4% | 42.8% | 89.1% | 67.5% | 46.4% | 74% |  | 80.5% | 92.9%
21 | Cc1nn(-c2ccc(-c3ccc(OC(F)(F)F)cc3)cc2)c2nc(-c3ccccc3)nc(N)c12 | 95.6% | 90.2% | 95% | 90.7% | 85.5% | 93.2% | 100% |  | 93.8% | 115%
22 | CSc1nc(-c2cccs2)c2c(N)[nH]nc2n1 | 99.6% | 93.2% | 93.7% | 106% | 98.9% | 93.6% | 101% |  | 93.3% | 114%
23 | Cc1cc(C)cc(Nc2nccc(-c3c(-c4ccc(F)cc4)ncn3C3CCNCC3)n2)c1 | 9.67% (active) | -0.976% (active) | 17% | 27.5% | 13.1% | 15.4% | -87.6% (active) |  | -81.3% (active) | -34.7% (active)
24 | Nc1cc(N)nc(SCC(=O)O)n1 | 110% | 85.1% | 100% | 100% | 93.4% | 89.9% | 99.8% |  | 97.4% | 106%
25 | CCCCC1=c2c([nH]c3ccc(OC)cc23)=NC2C=CC=NC12 (stereo not given) | 84.2% | 77.8% | 92.9% | 104% | 103% | 86.1% | 84.3% |  | 91.4% | 112%
26 | c1ccc(Sc2ncccn2)nc1 | 102% | 101% | 72.5% | 89.9% | 104% | 97.9% | 102% |  | 92.6% | 109%
27 | CCC[S@](=O)c1ccc2nc(NC(=O)OC)[nH]c2c1 | 98.9% | 79.2% | 86.2% | 95.2% | 89.1% | 89.8% | 98.7% | 89.8% | 96.5% | 107%
